# Results filed as inconclusive are left out. A call without a number means that no potency is given here. Values without a mark were called inactive. The source made the active and inactive calls. Calls come from the whole dose curve; as a rule, active = well fitted curve in the direction sought with a large enough effect; inconclusive = small, poorly fitted or top-dose-only effect, or another doubt; inactive = no such curve, though single readings can be large; an effect the other way counts as inactive or inconclusive.
# Key:
# CRL-7250 = normal cell line; test: Cytotoxic Profiling of Annotated Libraries Using Quantitative High-Throughput Screening (AID 1296008); details: Five cell lines viability, CellTiter-Glo ATP luminescence, 48-72 h; max response: hits give low values; note: nearly all actives have a fitted effect of over 60% in size
# In short: (§1)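 Compounds were pin-transferred onto cells and incubated 48 or 72 hr at 37 degree Celsius, 95% humidity. CellTiter-Glo was added, plates sat 10 min at room temperature, then ATP-coupled luminescence was imaged as the viability read-out.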
# HaCat [1] = test: as above; details: Five cell lines viability, CellTiter-Glo ATP luminescence, 48-72 h; max response: hits give low values
# In short: as §1
# KB-3-1 = test: as above; details: Five cell lines viability, CellTiter-Glo ATP luminescence, 48-72 h; max response: hits give low values
# In short: as §1
# NIH3T3 [2] = test: as above; details: Five cell lines viability, CellTiter-Glo ATP luminescence, 48-72 h; max response: hits give low values
# In short: as §1
# MCC-13 = test: qHTS assay to identify novel small-molecules to repurpose for Merkel cell carcinoma treatment (AID 1296009); details: MCC and control cell lines, CellTiter-Glo viability, 72 h; series mostly up to 46 µM; note: nearly all actives have a fitted effect of over 60% in size
# In short: (§2)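 qHTS format: cells treated with library compounds in DMSO across 8 (NPC) or 11 (MIPE) concentrations. Readout after 72 hr at 37 degree celsius was CellTiter-Glo luminescence.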
# MCC-26 = test: as above; details: MCC and control cell lines, CellTiter-Glo viability, 72 h; series mostly up to 46 µM
# In short: as §2
# MKL-1 = test: as above; details: MCC and control cell lines, CellTiter-Glo viability, 72 h; series mostly up to 46 µM
# In short: as §2
# MKL-2 = test: as above; details: MCC and control cell lines, CellTiter-Glo viability, 72 h; series mostly up to 46 µM
# In short: as §2
# UISO = test: as above; details: MCC and control cell lines, CellTiter-Glo viability, 72 h; series mostly up to 46 µM
# In short: as §2
# WaGa = test: as above; details: MCC and control cell lines, CellTiter-Glo viability, 72 h; series mostly up to 46 µM
# In short: as §2
# C33A = test: Primary qHTS to identify gynecologic anti-cancer compounds using libraries of approved drugs and bioactive compounds (AID 1345084); details: Gynecologic cancer cell panel viability, ATPlite luminescence, 48 h; series mostly up to 57.5 µM; note: nearly all actives have a fitted effect of over 55% in size
# In short: (§3)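 Cells, 1,000 per well, were allowed to settle for 16 h at 37 C before compound addition. Five concentrations were tested for 48 h, and viability was read by ATPlite luminescence after 15 min at room temperature.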
# CAOV3 = test: as above; details: Gynecologic cancer cell panel viability, ATPlite luminescence, 48 h; series mostly up to 57.5 µM
# In short: as §3
# CASKI = test: as above; details: Gynecologic cancer cell panel viability, ATPlite luminescence, 48 h; series mostly up to 57.5 µM
# In short: as §3
# Es-2 = test: as above; details: Gynecologic cancer cell panel viability, ATPlite luminescence, 48 h; series mostly up to 57.5 µM
# In short: as §3
# HeLa = test: as above; details: Gynecologic cancer cell panel viability, ATPlite luminescence, 48 h; series mostly up to 57.5 µM
# In short: as §3
# HACAT [3] = test: qHTS assay to identify novel small-molecules to repurpose for Merkel cell carcinoma treatment (AID 1296009); details: MCC and control cell lines, CellTiter-Glo viability, 72 h; at 44.8 µM (top of the series) unless noted; note: nearly all actives have a fitted effect of over 60% in size
# In short: as §2
# W2 = test: qHTS profiling for inhibitors of Plasmodium falciparum proliferation (AID 504749); note: nearly all actives have a fitted effect of over 60% in size; details: P. falciparum in erythrocytes, SYBR Green DNA, 72 h; series mostly up to 28.7 µM
# In short: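 Parasite proliferation within erythrocytes, 72 h exposure. Endpoint: SYBR Green I fluorescence after overnight lysis at room temperature. Controls: 0.29 uM artemisinin, DMSO.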
# HEK293 = test: Cytotoxic Profiling of Annotated Libraries Using Quantitative High-Throughput Screening (AID 1296008); details: Five cell lines viability, CellTiter-Glo ATP luminescence, 48-72 h; max response: hits give low values; note: nearly all actives have a fitted effect of over 60% in size
# In short: as §1
# NIH3T3 [4] = test: qHTS assay to identify novel small-molecules to repurpose for Merkel cell carcinoma treatment (AID 1296009); details: MCC and control cell lines, CellTiter-Glo viability, 72 h; at 44.8 µM (top of the series); note: nearly all actives have a fitted effect of over 60% in size
# In short: as §2
# Potency is the fitted concentration of half-maximal effect.
compound,measurement,setting,value
COc1ccc(C(Cl)=C(c2ccc(OC)cc2)c2ccc(OC)cc2)cc1,outcome,CRL-7250,inactive
same,max response,HaCat [1],-3.14%
same,max response,KB-3-1,9.01%
same,max response,NIH3T3 [2],-2.4%
same,Potency,MCC-13,inactive
same,Potency,MCC-26,inactive
same,Potency,MKL-1,inactive
same,Potency,MKL-2,inactive
same,Potency,UISO,inactive
same,Potency,WaGa,inactive
same,Potency,C33A,inactive
same,Potency,CAOV3,inactive
same,Potency,CASKI,inactive
same,Potency,Es-2,inactive
same,Potency,HeLa,inactive
CC(=O)O[C@]1(C(C)=O)CC[C@H]2[C@@H]3C=C(C)C4=CC(=O)CC[C@]4(C)[C@H]3CC[C@@]21C,max response,CRL-7250,-4.16%
same,max response,HaCat [1],-4.96%
same,max response,KB-3-1,11.8%
same,max response,NIH3T3 [2],0.169%
same,Potency,MCC-13,inactive
same,Potency,MCC-26,inactive
same,Potency,MKL-1,inactive
same,Potency,MKL-2,inactive
same,Potency,UISO,inactive
same,Potency,WaGa,inactive
same,Potency,C33A,inactive
same,Potency,CAOV3,inactive
same,Potency,CASKI,inactive
same,Potency,Es-2,inactive
same,Potency,HeLa,inactive
CC(=O)OCC(=O)[C@H]1CC[C@H]2[C@@H]3CCC4=CC(=O)CC[C@]4(C)[C@H]3CC[C@]12C,max response,CRL-7250,1.7%
same,outcome,HaCat [1],inactive
same,max response,KB-3-1,-19.8%
same,max response,NIH3T3 [2],0.692%
same,outcome,HACAT [3],inactive
same,Potency,MCC-13,inactive
same,Potency,MCC-26,inactive
same,Potency,MKL-1,inactive
same,Potency,MKL-2,inactive
same,Potency,UISO,inactive
same,Potency,WaGa,inactive
same,Potency,C33A,inactive
same,Potency,CAOV3,inactive
same,Potency,CASKI,inactive
same,Potency,Es-2,inactive
same,Potency,HeLa,11.2 µM (active)
NC(N)=NN=C(/C=C/c1ccc([N+](=O)[O-])o1)/C=C/c1ccc([N+](=O)[O-])o1,Potency,W2,2.39 µM (active)
same,Potency,CRL-7250,5.96 µM (active)
same,Potency,HEK293,4.73 µM (active)
same,Potency,NIH3T3 [2],6.68 µM (active)
same,Potency,MCC-13,2.66 µM (active)
same,Potency,MCC-26,2.66 µM (active)
same,Potency,MKL-1,0.376 µM (active)
same,Potency,MKL-2,0.237 µM (active)
same,Potency,UISO,0.841 µM (active)
same,Potency,WaGa,0.237 µM (active)
same,Potency,C33A,12.6 µM (active)
same,Potency,CAOV3,6.31 µM (active)
same,Potency,Es-2,31.6 µM (active)
same,Potency,HeLa,22.4 µM (active)
COc1ccccc1N1CCN(CCCCNC(=O)c2ccc(-c3ccc(C(C)=O)cc3)cc2)CC1,Potency,W2,inactive
same,max response,CRL-7250,-9.94%
same,outcome,HaCat [1],inactive
same,max response,KB-3-1,-4.38%
same,max response,NIH3T3 [2],-11%
same,outcome,HACAT [3],inactive
same,Potency,MCC-13,inactive
same,Potency,MKL-1,inactive
same,Potency,MKL-2,inactive
same,Potency,UISO,inactive
same,Potency,WaGa,inactive
same,Potency,C33A,inactive
same,Potency,CAOV3,inactive
same,Potency,CASKI,inactive
same,Potency,Es-2,inactive
same,Potency,HeLa,inactive
Cc1cc(CC(=O)O)c(C)n1-c1ccc(Cl)cc1,Potency,W2,8.49 µM (active)
same,outcome,CRL-7250,inactive
same,outcome,HaCat [1],inactive
same,max response,KB-3-1,-2.45%
same,outcome,NIH3T3 [2],inactive
same,outcome,HACAT [3],inactive
same,Potency,MCC-13,inactive
same,Potency,MCC-26,inactive
same,Potency,MKL-1,inactive
same,outcome,NIH3T3 [4],inactive
same,Potency,UISO,inactive
same,Potency,WaGa,inactive
same,Potency,C33A,inactive
same,Potency,CAOV3,inactive
same,Potency,CASKI,inactive
same,Potency,Es-2,inactive
same,Potency,HeLa,inactive
C#C[C@]1(O)CC[C@H]2[C@@H]3CCC4=CC(=O)CC[C@@H]4[C@H]3CC[C@@]21CC,max response,CRL-7250,-4.9%
same,max response,HEK293,-17.9%
same,max response,NIH3T3 [2],-3.66%
same,Potency,MCC-13,inactive
same,Potency,MCC-26,inactive
same,Potency,MKL-1,inactive
same,Potency,MKL-2,inactive
same,Potency,UISO,inactive
same,Potency,WaGa,inactive
same,Potency,C33A,inactive
same,Potency,CASKI,inactive
same,Potency,Es-2,inactive
same,Potency,HeLa,3.55 µM (active)
CCCCOC(=O)CC(CC(=O)OCCCC)(OC(C)=O)C(=O)OCCCC,max response,CRL-7250,-18.3%
same,outcome,HaCat [1],inactive
same,max response,KB-3-1,0.604%
same,max response,NIH3T3 [2],-2.35%
same,outcome,HACAT [3],inactive
same,Potency,MCC-13,inactive
same,Potency,MCC-26,inactive
same,Potency,MKL-1,inactive
same,Potency,MKL-2,inactive
same,Potency,UISO,inactive
same,Potency,WaGa,inactive
same,Potency,C33A,inactive
same,Potency,CAOV3,inactive
same,Potency,CASKI,inactive
same,Potency,Es-2,inactive
same,Potency,HeLa,inactive
O=C(CN1CCN(Cc2ccc3c(c2)OCO3)CC1)N1c2ccccc2Sc2ccccc21,Potency,W2,6.01 µM (active)
same,max response,CRL-7250,-6.96%
same,outcome,HaCat [1],inactive
same,max response,KB-3-1,6.91%
same,outcome,NIH3T3 [2],inactive
same,outcome,HACAT [3],inactive
same,Potency,MCC-13,inactive
same,Potency,MCC-26,inactive
same,Potency,MKL-1,inactive
same,Potency,MKL-2,inactive
same,outcome,NIH3T3 [4],inactive
same,Potency,UISO,inactive
same,Potency,WaGa,inactive
same,Potency,C33A,inactive
same,Potency,CAOV3,inactive
same,Potency,CASKI,inactive
same,Potency,Es-2,inactive
same,Potency,HeLa,inactive
C[C@@]12C(=O)OC(=O)[C@]1(C)C1CCC2O1,Potency,CRL-7250,2.99 µM (active)
same,Potency,HEK293,7.5 µM (active)
same,Potency,NIH3T3 [2],9.44 µM (active)
same,Potency,MCC-13,3.76 µM (active)
same,Potency,MKL-1,3.76 µM (active)
same,Potency,UISO,2.66 µM (active)
same,Potency,CAOV3,0.631 µM (active)
same,Potency,CASKI,6.31 µM (active)
same,Potency,Es-2,10 µM (active)
same,Potency,HeLa,3.55 µM (active)
CCN(CC)CCNc1ccc(CO)c2sc3ccccc3c(=O)c12,Potency,W2,0.675 µM (active)
same,Potency,CRL-7250,18.8 µM (active)
same,Potency,HEK293,7.5 µM (active)
same,Potency,NIH3T3 [2],23.7 µM (active)
same,Potency,MCC-13,26.6 µM (active)
same,Potency,MKL-1,10.6 µM (active)
same,Potency,MKL-2,3.35 µM (active)
same,Potency,UISO,5.96 µM (active)
same,Potency,CAOV3,22.4 µM (active)
same,Potency,HeLa,inactive
O=C(Nc1ccccc1)OCC(CN1CCCCC1)OC(=O)Nc1ccccc1 (configuration not stated),max response,CRL-7250,-24%
same,outcome,HaCat [1],inactive
same,max response,KB-3-1,-1.56%
same,max response,NIH3T3 [2],-10.2%
same,outcome,HACAT [3],inactive
same,Potency,MCC-13,inactive
same,Potency,MCC-26,inactive
same,Potency,MKL-1,inactive
same,Potency,MKL-2,inactive
same,Potency,WaGa,inactive
same,Potency,C33A,inactive
same,Potency,CASKI,inactive
same,Potency,Es-2,inactive
same,Potency,HeLa,inactive
O=C(NC1CCN(CCc2c[nH]c3ccccc23)CC1)c1ccccc1,max response,CRL-7250,-5.92%
same,outcome,HaCat [1],inactive
same,max response,KB-3-1,-0.418%
same,max response,NIH3T3 [2],-2.1%
same,outcome,HACAT [3],inactive
same,Potency,MCC-13,inactive
same,Potency,MKL-1,inactive
same,Potency,MKL-2,inactive
same,Potency,UISO,inactive
same,Potency,WaGa,inactive
same,Potency,C33A,inactive
same,Potency,CASKI,inactive
same,Potency,Es-2,inactive
CC(C)(C)NC[C@H](O)COc1cccc2c1CCCC2=O,max response,CRL-7250,-0.218%
same,max response,HaCat [1],-26.5%
same,max response,KB-3-1,-2.09%
same,max response,NIH3T3 [2],-0.923%
same,Potency,MCC-13,inactive
same,Potency,MCC-26,inactive
same,Potency,MKL-1,inactive
same,Potency,MKL-2,inactive
same,Potency,UISO,inactive
same,Potency,WaGa,inactive
same,Potency,C33A,inactive
same,Potency,CAOV3,inactive
same,Potency,CASKI,inactive
same,Potency,Es-2,inactive
same,Potency,HeLa,inactive

# Reference: PubChem BioAssay (NCATS)
